Laboratory results reported in ChEMBL document CHEMBL3433997, “St. Jude Leishmania screening dataset” (2016).

Assays:
Format in all cases: functional
[1] = target: Solute carrier family 2, facilitated glucose transporter member 1 (Homo sapiens) (UniProt P11166); assay: ST_JUDE_LEISH: Cytotoxicity at 2uM final concentration against transgenic Leishmania Mexicana promastigotes LmGLUT1 that are glucose transport deficient and complemented with the human glucose transporter GLUT1. Activity is measured by DNA content using SYBR green in vitro
[2] = target: Hexose transporter 1 (Plasmodium falciparum) (UniProt O97467); assay: ST_JUDE_LEISH: Cytotoxicity at 2uM final concentration against transgenic Leishmania Mexicana promastigotes LmPfHT that are glucose transport deficient and complemented with the Plasmodium falciparum hexose transporter. Activity is measured by DNA content using SYBR green in vitro
[3] = target: Glucose transporter (Leishmania mexicana) (UniProt O61059); assay: ST_JUDE_LEISH: Cytotoxicity at 2uM final concentration against transgenic Leishmania Mexicana promastigotes LmGT2 that are glucose transport deficient and complemented with the L. Mexicana glucose transporter 2. Activity is measured by DNA content using SYBR green in vitro

Solute carrier family 2, facilitated glucose transporter member 1 (Homo sapiens), sequence (P11166 whole entry): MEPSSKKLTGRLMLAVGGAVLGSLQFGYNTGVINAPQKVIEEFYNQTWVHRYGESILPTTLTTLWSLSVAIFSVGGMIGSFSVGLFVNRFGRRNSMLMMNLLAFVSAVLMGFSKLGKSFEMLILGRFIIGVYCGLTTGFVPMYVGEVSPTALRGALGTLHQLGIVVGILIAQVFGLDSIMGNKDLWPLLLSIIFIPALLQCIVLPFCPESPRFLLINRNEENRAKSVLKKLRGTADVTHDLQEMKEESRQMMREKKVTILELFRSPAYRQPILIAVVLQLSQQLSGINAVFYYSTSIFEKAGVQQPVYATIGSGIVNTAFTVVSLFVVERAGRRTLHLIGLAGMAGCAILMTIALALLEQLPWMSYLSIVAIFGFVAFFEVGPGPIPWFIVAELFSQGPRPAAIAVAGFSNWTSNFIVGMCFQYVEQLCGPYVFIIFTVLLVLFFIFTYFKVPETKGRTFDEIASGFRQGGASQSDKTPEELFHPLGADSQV

Row | SMILES | inhibition [1] [%] | inhibition [2] [%] | inhibition [3] [%]
1 | Cc1cc(N[C@@H](Cc2ccccc2)C(=O)NCc2cccs2)nc(NCC2CCCCC2)n1 | 3.33 | 2.71 | -0.41
2 | Cc1ccc2c(=NN=CC=Cc3ccccc3)cc(C)[nH]c2c1 | 1.49 | 5.52 | 2.88
3 | COc1cc2nc(NCCC(C)C)n3nc(-c4ccccc4)nc3c2cc1OC | -1.19 | -0.07 | -1.51
4 | O=C(NCCN1CCCC1)c1ccc(-c2cccc(-c3nc4cc(F)ccc4[nH]3)c2)cc1 | -0.16 | 0 | -0.53
5 | COc1c(C2CCN(CCCCNC(=O)c3ccc(-c4ccc(C#N)cc4)cc3)CC2)cc(Cl)c2c1CCCC2 | 1.68 | 2.86 | 0.77
6 | COc1ccccc1CC1CCCN(C2CCC(NC(=O)c3cc4ccccc4[nH]3)CC2)C1 (configuration not stated) | 0.46 | 0.32 | -0.6
7 | Cc1cc(Nc2ccc(C(C)(C)C)cc2)c2[nH]ncc2n1 | 16.1 | 26.2 | 4.28
8 | Cc1c(-c2ccc3c(c2)C(NCCCN2CCCCC2)CC3)cnc(N)c1C (configuration not stated) | 0.7 | 0.89 | 2.57
9 | Fc1ccc2[nH]c(-c3ccc(-c4cccc(CN5CCN(CCN6CCOCC6)CC5)c4)cc3)nc2c1 | 4.48 | 3.16 | 1.99
10 | Cc1ccc(NC(=O)c2ccc(CN3CCCN(Cc4cccc(Cl)c4)CC3)cc2)cc1C | 3.09 | 3.31 | 2.64
11 | COc1ccc2nccc(N(C)CC3(O)CCN(CCc4ccc5c(c4)OCCO5)CC3)c2n1 | 0.49 | 0.73 | 2.16
12 | COc1cc(NC(=O)/C=C/c2ccccc2OC(F)(F)F)cc(OCCN2CCCCC2)c1 | 2.6 | 1.06 | 1.67
13 | CCN(CC)CC(O)c1cc(-c2ccc(OC)cc2)nc2cc(Cl)ccc12 (configuration not stated) | 6.97 | 5.08 | 7.55
14 | N#Cc1ccc(C(=O)Nc2cc(-c3cccc(O)c3)cc3[nH]ncc23)cc1 | 2.57 | 2.33 | 0.89
15 | COc1cc(CNC[C@@H](O)[C@H](Cc2ccccc2)NC(=O)c2cc(C3CCCC3)cc(N3CCCS3(=O)=O)c2)cc(OC)c1 | 4.36 | 3.83 | 4.45
16 | COc1cc(OC)cc(C(=O)Nc2nc(-c3ccccn3)cs2)c1 | 7.32 | 14.4 | 7.57
17 | COc1ccc(O)c(C(=O)c2cc(C(=O)NCCc3ccccc3)c(=O)n(CCc3ccccc3)c2)c1 | 4.48 | 3.07 | 5.64

Row | SMILES | inhibition [1] [%] | inhibition [2] [%] | inhibition [3] [%]
18 | Cc1cc(OCCCN2CCC(NS(=O)(=O)c3ccc(Cl)c(Cl)c3)C2)c2ccccc2n1 (configuration not stated) | 3.81 | 4.67 | 3.91
19 | CCc1nc(N)nc(N)c1CCCOc1ccccc1Cl | 3.15 | 2.69 | -0.4
20 | CCOc1cc(C2C(C(=O)OC(C)C)=C(C)NC3=C2C(=O)CC(c2ccc(Cl)cc2)C3)ccc1OC(C)=O (configuration not stated) | 6.58 | 6.64 | 6.55
21 | CCNc1cc(C(=O)N[C@@H](Cc2ccccc2)[C@H](O)CN[C@H](C)c2ccccc2)cc(N2CCCC2=O)c1 | 4.44 | 3.88 | -0.89
22 | Fc1ccc(C=NN=c2cc[nH]c3ccc(C(F)(F)F)cc23)cc1 | 6.39 | 6.15 | 5.46
23 | O=C(Nc1ccccc1)c1nn(CCCN2CCC(N3CCCC3)CC2)cc1-c1ccc(Cl)c(Cl)c1 | 2.06 | 0.39 | 0.89
24 | Cc1cc(O)c(-c2ccc(OCc3ccc(Cl)cc3)cc2)c(C)n1 | 0.84 | 0.22 | -0.29
25 | CC1CCCC(NCc2c(O)ccc3ccccc23)C1 (configuration not stated) | 3.58 | 3.22 | 3.69
26 | CC(=O)C1=NN(c2ccc(Cl)cc2)C(c2cccs2)N1c1ccccc1 (configuration not stated) | 1.62 | 0.36 | 0.54
27 | O=C(/C=C/c1ccc(Cl)c(Cl)c1)NCCCCCN1CCC(NC(=O)NC2CCCCCC2)CC1 | -0.58 | 1.53 | 0
28 | CCOC(=O)c1ccc(OCCOc2ccccc2)cc1 | -0.36 | 1.04 | 0.6
29 | O=C(/C=C/c1ccc(Cl)c(Cl)c1)NCCCCCN1CCC(NC(=O)Nc2ccc(Cl)cc2Cl)CC1 | -0.07 | -0.77 | -2.38
30 | CCCNC(=O)Nc1cc2cc(-c3ccc(CN4CCCC4)cc3)ccc2n2c(C)nnc12 | 4.57 | 3.01 | -1.87
31 | OC(c1ccccc1)C1CN(CCC2CC3CCC2C3)CCC1(O)c1ccccc1 (configuration not stated) | -0.77 | -3.69 | -3.24
32 | N#Cc1cccc(NC(=O)Nc2ccc3c(c2)CCN(C2CCC2)CC3)c1 | 5.45 | 4.43 | 4.94
33 | C=CCc1cc(Br)ccc1OCCCOc1c(N)nc(N)nc1N | 6.42 | 7.13 | 3.62
34 | Cc1ccc(O)c(-c2cc(C(=O)Nc3ccc(S(=O)(=O)N4CCCCCC4)cc3)[nH]n2)c1 | -2.76 | -1.17 | -0.85
